Screening results deposited in PubChem by National Center for Advancing Translational Sciences (NCATS).
A selection: hits, their analogues and other compounds. The true share with any hit is near 7.4%.
ELG1 genotoxic: qHTS screen for small molecules that induce genotoxicity in human embryonic kidney (HEK293T) cells expressing luciferase-tagged ELG1; HEK293T ELG1-luciferase reporter, luminescence, 16 h; Potency, µM (top dose mostly 46 µM), inactives show at the highest dose activity change, positive = activation, most hits filed as activators; 1.3% of 330,000 active; also: % of control where 0% means no effect; nearly all actives have a fitted effect of over 60% in size
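Screening used a luciferase reporter fused to human ELG1 in HEK293T cells. Luminescence was read on a CCD plate imager after 16 hr exposure and 30 min ONE-Glo incubation.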
KinaseGlo FLuc: Counterscreen for Luciferase (Kinase-Glo TM) Inhibition; Kinase-Glo luciferase, ATP luminescence, 8 min; Luciferin 4-monooxygenase (Photuris pensylvanica), Q27757; Potency, µM (highest dose often 38.3 µM), for inactives: at the highest dose activity change, negative = inhibition, actives largely listed as inhibitors; 0.28% of 200,000 active; also: % is scaled to controls: 0 for no effect and ±100 for the full control effect; nearly all actives have a fitted effect of over 60% in size
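Compound is pinned into ATP-containing buffer (10 uM ATP, imidazole pH 7.2, 7 mM MgCl2). Kinase-Glo luciferase reagent is then added. Light output is recorded following an 8-min room-temperature incubation.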
Rab9 promoter act: qHTS Assay for Rab9 Promoter Activators. Huh7 Rab9 promoter-luciferase reporter, luminescence, 24 h. Potency, µM (highest dose often 9.22 µM), for inactives: at the top dose activation, negative = inhibition, hits mostly activators. 2.8% of 320,000 active. AID 485297, 2010; also: % of control where 0% means no effect; nearly all actives have a fitted effect of over 60% in size
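Stable Rab9-luc Huh7, 1500 cells/well, 2 h settle; cmpd in DMSO, 24 h, 37 °C/5% CO2; luciferase reagent 10 min RT; luminescence.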
FLuc modulator: qHTS profiling assay for firefly luciferase inhibitor/activator using purifed enzyme and Km concentrations of substrates (counterscreen for miR-21 project); Luciferin 4-monooxygenase (Photinus pyralis), P08659; 6.9% of 360,000 active; purified FLuc, Km substrates, luminescence inhibition; Potency, µM (doses to about 57.5 µM), for the others: at the top dose activity change, negative = inhibition, actives largely listed as inhibitors;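 also: plate controls were vehicle for no effect and reference inhibitor for full effect; nearly all actives have a fitted effect of over 55% in size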
Target sequence (P08659 whole entry, looked up): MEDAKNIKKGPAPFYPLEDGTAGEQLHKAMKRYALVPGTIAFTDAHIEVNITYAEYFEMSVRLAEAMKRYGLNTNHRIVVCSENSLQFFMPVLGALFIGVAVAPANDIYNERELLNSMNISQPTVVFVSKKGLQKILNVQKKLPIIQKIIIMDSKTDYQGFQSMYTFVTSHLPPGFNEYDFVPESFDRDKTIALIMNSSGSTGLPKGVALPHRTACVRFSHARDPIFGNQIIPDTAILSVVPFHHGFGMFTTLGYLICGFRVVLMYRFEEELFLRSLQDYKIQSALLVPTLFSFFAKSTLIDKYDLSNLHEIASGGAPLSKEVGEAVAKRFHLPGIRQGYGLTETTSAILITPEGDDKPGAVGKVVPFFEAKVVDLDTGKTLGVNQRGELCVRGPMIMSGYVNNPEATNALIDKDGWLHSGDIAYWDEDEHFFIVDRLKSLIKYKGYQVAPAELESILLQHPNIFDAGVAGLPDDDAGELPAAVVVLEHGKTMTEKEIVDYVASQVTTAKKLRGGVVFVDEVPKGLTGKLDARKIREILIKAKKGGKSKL
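Purified P. pyralis luciferase (10nM final) with 10uM D-luciferin and 10uM ATP (Km levels) in 50mM Tris acetate pH 7.5, 10mM Mg acetate, 0.01% Tween-20, 0.05% BSA; qHTS 6-point titration, ~60 µM downward; luminescence read.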
NPC1 prom act: qHTS Assay for NPC1 Promoter Activators; 2.4% of 320,000 active; Huh7 NPC1 promoter luciferase reporter, 24 h; Potency, µM (titrated, usually from 9.22 µM), for the others: top-dose activation, most hits filed as activators; AID 485313, 2010; also: % of control where 0% means no effect; nearly all actives have a fitted effect of over 60% in size
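Huh7 cells stably carrying NPC1 promoter–luciferase, plated in Opti-MEM with 10% FBS for 2 h, were exposed to compound in DMSO for 24 h at 37 °C; luciferase reagent was added for 10 min and luminescence read.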
SMN2 splice up: qHTS Assay for Enhancers of SMN2 Splice Variant Expression; HEK293 SMN2-luciferase splicing reporter, luminescence, 30-36 h; Potency, µM (top dose mostly 46.1 µM), without a hit: at the highest dose activity change, positive = activation, hits mostly activators; 2.8% of 210,000 active; AID 1458, 2008; also: % of control where 0% means no effect; nearly all actives have a fitted effect of over 55% in size
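HEK293 cells carry an SMN2 […]–luciferase reporter in which exon 7 inclusion puts luciferase in frame. Cells were plated 10-12 h before compound addition, then incubated 30-36 h at 37C. ONE-Glo luminescence was read; sodium butyrate at 4.5 mM final served as control.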
Numbers without * were called inactive; ? = inconclusive; . = no result given; [ ] = remark or other dose. Calls follow the shape of the dose curve; as a rule, active = well fitted curve in the direction sought with a large enough effect; inconclusive = small, poorly fitted or top-dose-only effect, or another doubt; inactive = no such curve, though single readings can be large; an effect the other way counts as inactive or inconclusive. Potency is read from the fitted curve at half-maximal effect.

SMILES	ELG1 genotoxic	KinaseGlo FLuc	Rab9 promoter act	FLuc modulator	NPC1 prom act	SMN2 splice up
CC1CCc2nc3ccc(S(=O)(=O)N4CCC(C(=O)NC(C)c5ccccc5)CC4)cc3c(C(=O)O)c2C1 (stereo not drawn)	-1%	.	-3%	2%	-5%	.
COCCn1c(C)cc(C(=O)CSc2nncn2-c2ccccc2)c1C	7%	-9%	-1%	19µM*	0%	4%
COc1ccc(N/N=C(\C#N)C(=N)SCc2ccccc2)cc1	-12%	-4%	-8%	27µM*	-4%	-5%
O=C(NCc1ccccc1)NC(=O)c1ccccc1	-1%	11%	9%	-2%	-10%	-7%
C=CCOC(=O)C1=C(C)NC(=O)NC1c1ccc2c(c1)OCO2 (stereo not drawn)	2%	.	-5%	5%	-2%	.
Cc1ccc(C(=O)CSc2ncn[nH]2)cc1	7%	-3%	0%	-18%	17%	-3%
O=C(COC(=O)COc1ccccc1)NCCC1=CCCCC1	0%	.	2%	-1%	-3%	.
CC(=O)Nc1nonc1-c1nnc(SCC(=O)Nc2cc(Cl)ccc2C)n1C	.	.	.	-1%	.	.
O=C(Nc1ccccc1)Nc1csc2ccccc12	17%	.	?	12µM*	?	.
O=C(N/N=C/c1ccccc1)c1n[nH]c2c1CCCC2	?	-22%	0.35µM*	3µM*	0.56µM*	5µM*
N#C/C(=C\c1ccccc1)c1nc2ncccc2[nH]1	4%	-1%	5%	13µM*	-3%	2%
CCn1c(C(=O)NCCc2ccc(OC)c(OC)c2)cc2sc(Cl)cc21	.	.	.	?	.	-43%
CCOc1ccccc1NC(=O)CC(c1ccc(F)cc1)N1Cc2ccccc2C1=O (stereo not drawn)	.	.	.	-9%	.	.
COc1cc(C(=O)NS(=O)(=O)c2ccccc2C)ccc1Cc1cn(C)c2ccc(NC(=O)OC3CCCC3)cc12	.	.	0%	11µM*	6%	.
Cc1ccc(N2CCN(C(=S)Nc3ccccc3)CC2)cc1	0%	-1%	-1%	-1%	-7%	-12%
Cc1ccc(C(=O)NCCC(C)C)cc1NC(=O)c1nsc2ccccc12	.	.	.	0%	.	.
C/C(=N\Nc1ccccc1C)c1cccnc1	11%	.	4%	17µM*	2%	.
COc1ccc(NC(=O)C2CCN(S(=O)(=O)c3ccc4c(c3)NC(=O)CO4)CC2)cc1	1%	.	-3%	1%	-11%	.
Cn1cc(/C=N/NC(N)=S)c2ccccc21	-1%	.	-8%	-11%	4%	.
Cc1ccc(-c2csc(N3CCC(C(N)=O)CC3)n2)cc1	8%	.	2µM*	11µM*	1.3µM*	.
Cc1cc(C(=O)Nc2ccc3c(c2)OCCO3)c2ccccc2n1	8%	9%	2%	-3%	1%	-18%
CC(C)C(=O)NC1CC(=O)N(c2ccc3c(c2)OCCO3)C1 (stereo not drawn)	.	.	.	-1%	.	.
CCOc1ccc(-c2cc(C(=O)NCCCN3CCN(CC)CC3)c3ccccc3n2)cc1	9%	-8%	17%	8.5µM*	15%	7%
N/C(=N\OC(=O)c1ccccc1Cl)c1cccnc1	?	-15%	?	4.3µM*	3.5µM*	16µM*
COc1ccc(-c2noc(CCC(=O)O)n2)cc1	0%	-1%	-12%	-26%	-5%	-17%
SMILES	ELG1 genotoxic	KinaseGlo FLuc	Rab9 promoter act	FLuc modulator	NPC1 prom act	SMN2 splice up
Nc1c(C(=O)Nc2ccc3c(c2)OCCO3)nnn1Cc1ccccc1Cl	17%	.	2.2µM*	?	2.8µM*	.
O=C1c2ccccc2C(=O)N1CCn1c(=O)oc2ccccc21	3%	0%	-3%	-10%	-3%	1%
CN(C)CCCNc1cc(C(C)(C)C)nc2c(-c3ccc(Cl)cc3)cnn12	8%	.	-2%	?	0%	.
O=C(CCSc1nnc(-c2ccncc2)o1)Nc1ccccc1Cl	.	-3%	.	8%	.	-1%
CCn1c(SCC(=O)Nc2ccc(N3CCOCC3)c(Cl)c2)nnc1-c1ccc(N)cc1	2%	1%	2%	13µM*	2%	-16%
CC(=O)c1ccc(S(=O)(=O)Nc2ccc(-c3ccc(N4CCCCC4)nn3)cc2)cc1	.	.	.	8.5µM*	.	.
Cc1cc(Cl)c2oc(C(=O)N(C)Cc3nccn3C)c(C)c2c1	6%	.	-4%	-1%	-3%	.
Cc1csc2c(N3CCC(C(=O)O)CC3)ncnc12	8%	.	18%	17µM*	2%	.
CCOC(=O)c1nn(-c2ccccc2F)c(-c2ccccc2)c1C(=O)c1ccccc1	-4%	-1%	0%	1%	-4%	1%
COc1ccc([N+](=O)[O-])cc1NC(=O)c1ccc(CN(c2ccccc2)S(C)(=O)=O)cc1	0%	6%	-8%	0%	-6%	-23%
COc1cc(/C=C(\C#N)c2nc3ccccc3o2)ccc1O	?	.	20%	7.6µM*	-2%	.
Cc1cccc(C)c1NC(=O)NC1(C(=O)NCCCN2CCOCC2)CCCCC1	-4%	-1%	-6%	4%	0%	-17%
CCCCCOc1ccc(Cn2ccnc2)cc1[N+](=O)[O-]	?	2%	11%	?	10%	-44%
O=C(CN1CCN(Cc2ccc(F)cc2Cl)S1(=O)=O)Nc1ccc(F)cc1	.	.	.	2%	.	.
CC1(C)C2CCC(C2)C1(C)NC(=O)CNCC1CCCCC1 (stereo not drawn)	-11%	1%	-6%	-1%	-3%	-2%
COc1cccc2[nH]c3ccccc3c(=O)c12	0%	.	6%	17µM*	3%	.
Cc1ccc(-c2cc(C(=O)O)c3cc(Br)ccc3n2)s1	6%	.	22%	2.4µM*	?	.
Cc1noc(C)c1-c1ccc2ncnc(NC3CC3)c2c1	.	-3%	.	.	.	7.9µM*
O=C(COc1ccccc1)n1nc(-c2ccc(Cl)cc2)nc1NCc1ccco1	21µM*	2%	?	?	29%	16µM*
Clc1cccc(Nc2nc(-c3cccnc3)cs2)c1	?	-3%	21%	13µM*	1%	5%
COc1cccc(C(=O)CSc2nnnn2C)c1	2%	14%	7%	-10%	2%	-1%
